From PubChem BioAssay AID1159580 (chemical genetic matrix, 2015)
In all, about 5,500 compounds went through this assay and about 2,000 (36%) were called active. Another 18% or so got no clear call; they are omitted. Cut-off read from the data, not from the text of the source: active = normalized growth mostly below about 0.91 (no sharp cut-off); inconclusive = no clear call, values can overlap the other calls; inactive = mostly above about 0.92. Some of the results follow.

Assay: chemical genetic growth profiling, strain panel (AID 1159580);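 note: tested at 20 µM; growth read once vehicle control cultures reached saturation at 30 °C; 1 = growth at the plate median or of vehicle wells; lower values mean less growth of the strain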
Conditions: growth OD

Measured: normalized growth

COc1cc(-c2coc3cc(OCc4ccccc4)c(OC)c(O)c3c2=O)cc(OCc2ccccc2)c1OC
inactive: S. cerevisiae deletion strains, locus YAL013W, strain DEP1, stronger effect = lower value 1.04 | S. cerevisiae deletion strains, locus YBR021W, strain FUR4, stronger effect = lower value 1.01 | S. cerevisiae deletion strains, locus YBR229C, strain ROT2, stronger effect = lower value 0.995 | S. cerevisiae deletion strains, locus YCL029C, strain bik1, stronger effect = lower value 0.981 | S. cerevisiae deletion strains, locus YDL035C, strain GPR1, stronger effect = lower value 1.03 | S. cerevisiae deletion strains, locus YDL074C, strain BRE1, stronger effect = lower value 1.02 | S. cerevisiae deletion strains, locus YDL101C, strain DUN1, stronger effect = lower value 0.99 | S. cerevisiae deletion strains, locus YDL185W, strain tfp1, stronger effect = lower value 0.989 | S. cerevisiae deletion strains, locus YDL192W, strain arf1, stronger effect = lower value 0.981 | S. cerevisiae deletion strains, locus YDR101C, strain arx1, stronger effect = lower value 0.991 | S. cerevisiae deletion strains, locus YDR150W, strain NUM1, stronger effect = lower value 1.01 | S. cerevisiae deletion strains, locus YDR162C, strain NBP2, stronger effect = lower value 1.02 | S. cerevisiae deletion strains, locus YDR318W, strain mcm21, stronger effect = lower value 0.992 | S. cerevisiae deletion strains, locus YDR388W, stronger effect = lower value 0.981 | S. cerevisiae deletion strains, locus YDR502C, strain sam2, stronger effect = lower value 0.991 | S. cerevisiae deletion strains, locus YEL061C, strain CIN8, stronger effect = lower value 1.01 | S. cerevisiae deletion strains, locus YER110C, stronger effect = lower value 0.974 | S. cerevisiae deletion strains, locus YER155C, strain BEM2, stronger effect = lower value 0.999 | S. cerevisiae deletion strains, locus YER167W, strain BCK2, stronger effect = lower value 1 | S. cerevisiae deletion strains, locus YGL078C, strain dbp3, stronger effect = lower value 0.988 | S. cerevisiae deletion strains, locus YGL086W, strain mad1, stronger effect = lower value 0.975 | S. cerevisiae deletion strains, locus YGL248W, strain PDE1, stronger effect = lower value 0.973 | S. cerevisiae deletion strains, locus YGR078C, strain PAC10, stronger effect = lower value 1 | S. cerevisiae deletion strains, locus YGR135W, strain pre9, stronger effect = lower value 0.986 | S. cerevisiae deletion strains, locus YGR229C, strain SMI1, stronger effect = lower value 1.04 | S. cerevisiae deletion strains, locus YGR252W, strain gcn5, stronger effect = lower value 1.07 | S. cerevisiae deletion strains, locus YHR030C, strain SLT2, stronger effect = lower value 0.989 | S. cerevisiae deletion strains, locus YHR079C, strain IRE1 (second series), stronger effect = lower value 0.98 | S. cerevisiae deletion strains, locus YHR094C, strain hxt1, stronger effect = lower value 0.978 | S. cerevisiae deletion strains, locus YHR129C, strain ARP1, stronger effect = lower value 0.986 | S. cerevisiae deletion strains, locus YHR200W, strain rpn10, stronger effect = lower value 0.988 | S. cerevisiae deletion strains, locus YIL066C, strain RNR3, stronger effect = lower value 0.982 | S. cerevisiae deletion strains, locus YIL073C, strain SPO22, stronger effect = lower value 0.969 | S. cerevisiae deletion strains, locus YIL125W, strain kgd1, stronger effect = lower value 0.984 | S. cerevisiae deletion strains, locus YIR030C, strain dcg1, stronger effect = lower value 0.988 | S. cerevisiae deletion strains, locus YJL095W, strain BCK1, stronger effect = lower value 0.972 | S. cerevisiae deletion strains, locus YJL134W, strain LCB3, stronger effect = lower value 0.993 | S. cerevisiae deletion strains, locus YJL168C, strain set2, stronger effect = lower value 0.977 | S. cerevisiae deletion strains, locus YJL187C, strain SWE1 (second series), stronger effect = lower value 0.968 | S. cerevisiae deletion strains, locus YJR043C, strain POL32, stronger effect = lower value 1.04 | S. cerevisiae deletion strains, locus YJR075W, strain HOC1, stronger effect = lower value 1.01 | S. cerevisiae deletion strains, locus YKL009W, strain mrt4, stronger effect = lower value 0.968 | S. cerevisiae deletion strains, locus YKL068W, stronger effect = lower value 0.992 | S. cerevisiae deletion strains, locus YKL085W, strain MDH1 (second series), stronger effect = lower value 1.03 | S. cerevisiae deletion strains, locus YKL085W, strain MDH1, stronger effect = lower value 1.03 | S. cerevisiae deletion strains, locus YKL190W, strain CNB1, stronger effect = lower value 1.01 | S. cerevisiae deletion strains, locus YKR001C, strain vps1, stronger effect = lower value 0.964 | S. cerevisiae deletion strains, locus YLR039C, strain RIC1, stronger effect = lower value 1.05 | S. cerevisiae deletion strains, locus YLR058C, strain SHM2, stronger effect = lower value 0.989 | S. cerevisiae deletion strains, locus YLR102C, strain apc9, stronger effect = lower value 0.98 | S. cerevisiae deletion strains, locus YLR262C, strain YPT6, stronger effect = lower value 1.08 | S. cerevisiae deletion strains, locus YLR268W, strain sec22, stronger effect = lower value 0.967 | S. cerevisiae deletion strains, locus YLR330W, strain CHS5, stronger effect = lower value 0.994 | S. cerevisiae deletion strains, locus YLR342W, strain FKS1 (second series), stronger effect = lower value 1.02 | S. cerevisiae deletion strains, locus YLR371W, strain rom2, stronger effect = lower value 0.97 | S. cerevisiae deletion strains, locus YLR418C, strain cdc73, stronger effect = lower value 0.983 | S. cerevisiae deletion strains, locus YML016C, strain PPZ1, stronger effect = lower value 0.991 | S. cerevisiae deletion strains, locus YML032C, strain rad52, stronger effect = lower value 1 | S. cerevisiae deletion strains, locus YML124C, strain tub3, stronger effect = lower value 0.983 | S. cerevisiae deletion strains, locus YMR078C, strain ctf18, stronger effect = lower value 0.975 | S. cerevisiae deletion strains, locus YMR223W, strain ubp8, stronger effect = lower value 0.99 | S. cerevisiae deletion strains, locus YMR307W, strain GAS1, stronger effect = lower value 1.12 | S. cerevisiae deletion strains, locus YNL067W, strain RPL9B, stronger effect = lower value 0.984 | S. cerevisiae deletion strains, locus YNL233W, strain BNI4, stronger effect = lower value 0.977 | S. cerevisiae deletion strains, locus YNL250W, strain rad50, stronger effect = lower value 0.971 | S. cerevisiae deletion strains, locus YNL271C, strain bni1, stronger effect = lower value 0.981 | S. cerevisiae deletion strains, locus YNL298W, strain CLA4, stronger effect = lower value 0.982 | S. cerevisiae deletion strains, locus YNL307C, strain MCK1, stronger effect = lower value 0.969 | S. cerevisiae deletion strains, locus YNL322C, strain KRE1, stronger effect = lower value 0.999 | S. cerevisiae deletion strains, locus YNR052C, strain pop2, stronger effect = lower value 0.991 | S. cerevisiae deletion strains, locus YOL006C, strain TOP1, stronger effect = lower value 0.936 | S. cerevisiae deletion strains, locus YOL012C, strain htz1 0.883 | S. cerevisiae deletion strains, locus YOL147C, strain pex11, stronger effect = lower value 0.989 | S. cerevisiae deletion strains, locus YOR061W, strain CKA2, stronger effect = lower value 0.989 | S. cerevisiae deletion strains, locus YOR069W, strain VPS5, stronger effect = lower value 0.99 | S. cerevisiae deletion strains, locus YOR136W, strain idh2, stronger effect = lower value 0.98 | S. cerevisiae deletion strains, locus YOR144C, strain elg1, stronger effect = lower value 1 | S. cerevisiae deletion strains, locus YOR184W, strain ser1, stronger effect = lower value 0.979 | S. cerevisiae deletion strains, locus YOR316C, strain cot1, stronger effect = lower value 0.981 | S. cerevisiae deletion strains, locus YPL055C, strain LGE1, stronger effect = lower value 0.987 | S. cerevisiae deletion strains, locus YPR119W, strain clb2, stronger effect = lower value 0.981 | S. cerevisiae deletion strains, locus YPR141C, strain kar3, stronger effect = lower value 0.963 | S. cerevisiae deletion strains, locus YPR163C, strain tif3, stronger effect = lower value 0.989 | S. cerevisiae deletion strains, locus YPR167C, strain met16, stronger effect = lower value 0.988 | S. cerevisiae deletion strains, strain wtn01, stronger effect = lower value 0.981 | S. cerevisiae strains, strain wild type, stronger effect = lower value 1
